Most compounds without a hit are left out; they make up all but 5.7% or so of the library.
DRD3 agonist: D3 dopamine receptor (human) agonism. max activation, %. AID 652048. actives 0.58% (n = 410,000). D3R DiscoveRx beta-arrestin cells, luminescence, 90 min. P35462; in the data active = max activation above about 30%
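Agonist mode: compounds and dopamine controls were applied to plated cells for 90 min at 37 degrees C after an overnight attachment at 1500 cells/well. Luminescent read-out followed 30 - 60 minutes at room temperature with DiscoveRx detection reagent.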
GLP1R cytotox: cytotoxicity counter-screen for GLP-1 receptor inverse agonists; HEK293 cAMP-luciferase reporter cells, luminescence, 24 h; Potency, µM (titrated, usually from 38.3 µM), usual class: inhibitors; actives 0.13% (n = 410,000); AID 624418;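 note: loss of luciferase light is scored as toxicity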
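Luminescence readout: signal drop marks cytotoxicity. Plated cells grew 12 h at 37 °C, 5% CO2, received 23 nL compound for 24 h, then got luciferase reagent, read after 12 min at RT.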
D3 antag: antagonists of human D3 dopamine receptor; D3R cells, DiscoveRx beta-arrestin luminescence, antagonist mode; hits give low values; max response, negative = inhibition, %; actives 2.5% (n = 360,000); P35462; in the data active = max response below about -50%; inconclusive = no clear call, values can overlap the other calls
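Cells expressing the human receptor were seeded at 1500 cells/well, incubated overnight at 37 degrees C in 5% CO2, then exposed to library compounds with dopamine controls for 90 minutes at 37 degrees C before luminescent detection.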
GLP-1R agonist: GLP-1 receptor (human) agonism. P43220. HEK293 GLP-1R CRE-luciferase, luminescence, 4-6 h; cells express a hypersensitive GLP-1R form. Potency, µM (series often up to 45.6 µM), hits mostly activators. actives 0.007% (n = 380,000). AID 624172
Target sequence (P43220 whole entry, looked up): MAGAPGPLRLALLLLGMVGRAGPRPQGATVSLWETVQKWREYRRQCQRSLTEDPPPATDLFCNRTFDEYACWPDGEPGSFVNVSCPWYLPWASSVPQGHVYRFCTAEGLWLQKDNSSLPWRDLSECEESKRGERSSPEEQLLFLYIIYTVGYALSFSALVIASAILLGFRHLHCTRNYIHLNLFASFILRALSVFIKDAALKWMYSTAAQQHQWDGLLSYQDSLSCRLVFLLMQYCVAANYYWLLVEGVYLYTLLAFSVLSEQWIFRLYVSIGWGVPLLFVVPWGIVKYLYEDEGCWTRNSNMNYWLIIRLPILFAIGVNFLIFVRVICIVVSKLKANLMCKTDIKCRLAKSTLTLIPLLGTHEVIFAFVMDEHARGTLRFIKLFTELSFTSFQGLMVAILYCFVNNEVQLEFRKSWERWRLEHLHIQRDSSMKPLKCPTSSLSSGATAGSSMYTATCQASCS
ClpP mod: qHTS Assay for Activators of ClpP. ATP-dependent Clp protease proteolytic subunit (Bacillus subtilis (strain 168)), P80244. purified B. subtilis ClpP, FRET peptide cleavage, 20 min. Potency, µM (titrated, usually from 57.5 µM). actives 1.9% (n = 340,000); active = well fitted falling curve with a large enough effect; inconclusive = small, poorly fitted or top-dose-only effect; inactive = no such curve, though single readings can be large or run the other way; note: the source files actives as falling curves though it sought activators and does not explain the sign; nearly all actives have a fitted effect of over 65% in size
Target sequence (P80244 whole entry, looked up): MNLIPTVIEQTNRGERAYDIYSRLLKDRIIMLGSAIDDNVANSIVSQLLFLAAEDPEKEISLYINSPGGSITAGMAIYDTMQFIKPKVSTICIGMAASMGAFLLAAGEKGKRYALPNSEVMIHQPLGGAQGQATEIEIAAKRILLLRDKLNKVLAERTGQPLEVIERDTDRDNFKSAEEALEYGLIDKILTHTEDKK
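Buffer: 100 mM Tris/HCl pH8, 100 mM KCl, 0.05% low protease BSA, 2.5% glycerol, 0.01% Tween-20. ClpP 10 microg/mL final; 20 min RT; delta FRET normalized to ADEP and DMSO controls.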
GLP1R inv ag: acts as inverse agonist at human GLP-1 receptor | HEK293 GLP-1R CRE-luciferase, luminescence, 24 h; GLP-1R form is constitutively active | Potency, µM (highest dose often 38.3 µM), hits mostly inhibitors | actives 1.6% (n = 410,000) | AID 624417; note: nearly all actives have a fitted effect of over 55% in size
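Using stably transfected HEK293 (constitutively active GLP-1R, cAMP-luciferase reporter), compounds were incubated 24 hr and luciferase measured by luminescence.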
Hits are given with their value; – = inactive; ? = inconclusive; · = not tested or not shown; [ ] = another dose, or the depositor's remark. Unless noted, calls come from the whole dose curve; as a rule, active = well fitted curve in the direction sought with a large enough effect; inconclusive = small, poorly fitted or top-dose-only effect, or another doubt; inactive = no such curve, though single readings can be large; an effect the other way counts as inactive or inconclusive.

SMILES | DRD3 agonist | GLP1R cytotox | D3 antag | GLP-1R agonist | ClpP mod | GLP1R inv ag
Cc1nc2nc(SCC(=O)NCCCN3CCCC3)nn2c(C)c1Cc1ccccc1Cl | – | – | – | – | · | 6.3µM
Cn1c(N=Nc2ccccc2)nc2ccccc21 | – | 10µM | – | – | – | 4.47µM
CCC(C)NCCOc1ccc(Br)cc1 (stereo not drawn) | – | – | -68 | – | – | ?
O=C(Nc1ccccc1)c1ccccc1N=Cc1ccccc1O | – | – | – | – | 35µM | –
O=C(Cc1ccc(-c2ccccc2)cc1)NCCS(=O)(=O)N1CCN(c2ccc(F)cc2)CC1 | – | – | · | · | – | –
COc1ccc(-c2ccc(C(=O)Nc3ccc(NC(C)=O)cc3)c3occc23)c(C)c1 | – | – | – | – | – | ?
NC(=O)NOCc1ncc(C(F)(F)F)cc1Cl | – | – | – | – | 28.2µM | –
CCOc1ccc(N(C)S(=O)(=O)c2cc(-c3cc(C)no3)ccc2CC)cc1 | – | – | – | – | – | 8.9µM
O=C(N/N=C(\c1ccccc1)c1cccnc1)c1cccc(F)c1 | – | ? | -75.1 | – | – | ?
CCOC(=O)c1ccc(N2CCN(c3ccc(F)cc3)CC2)c(NC(=O)Nc2cccc(OC)c2)c1 | – | – | – | – | 28µM | –
CN(C)c1nc(-c2ccccc2)c2cnn(Cc3ccccc3)c2n1 | – | – | – | – | 28.2µM | ?
O=C(CC1SC(=Nc2ccc(OC(F)F)cc2)N(CCN2CCOCC2)C1=O)Nc1ccc(F)cc1F (stereo not drawn) | – | – | – | – | · | ?
Cc1ccccc1-c1cc2nc(NCCN3CCCC3)n(C)c(=O)c2s1 | – | – | – | – | – | –
COc1ccccc1C(=O)Nc1cc2c(cc1N1CCOCC1)n(C)c(=O)n2C | – | – | · | · | – | –
COc1ccc(CCNC(=O)c2cnc3sc(N4CCCC4)nn3c2=O)cc1OC | – | – | · | · | 11µM | –
Cc1ccc(C)c(NC(=O)c2ccc3c(c2)CCCN3S(C)(=O)=O)c1 | – | – | · | · | – | –
COc1ccc(Nc2ncnc3onc(C)c23)c(OC)c1 | – | – | · | – | ? | –
COc1cccc(CNC(=O)C(C)n2ccc3cc(S(=O)(=O)N4CCCCCC4)ccc32)c1 (stereo not drawn) | – | – | – | – | – | 13µM
Cc1cc(F)ccc1S(=O)(=O)Nc1ccccc1C(=O)Nc1ncn[nH]1 | – | – | – | – | 31.6µM | ?
COc1ccc(Cl)cc1N(CC(=O)N1CCN(Cc2ccccc2)CC1)S(C)(=O)=O | – | – | -57 | – | – | –
O=C1CC(=C2c3ccccc3-c3ccccc32)C(=O)N1CCCCN1CCN(c2ccccc2)CC1 | – | – | -55 | – | – | ?
O=C(Nc1ccc([N+](=O)[O-])cn1)C1CC1 | – | – | – | – | – | –
CC(C)(C)c1ccc(OCCCNC2CCCC2)cc1 | – | ? | ? | – | · | 10µM
O=C(NC(Cc1ccccc1)c1nc2ccccc2[nH]1)c1ccc(Cl)c([N+](=O)[O-])c1 (stereo not drawn) | – | – | -63 | – | · | ?
COc1cc(OC)cc(C(=O)Nn2cnnc2)c1 | – | – | – | – | – | –
SMILES | DRD3 agonist | GLP1R cytotox | D3 antag | GLP-1R agonist | ClpP mod | GLP1R inv ag
Cc1ccc(S(=O)(=O)Nc2ccc3c(c2)nc2n3CCN(Cc3ccccc3)C2)cc1 | – | – | -51.3 | – | – | –
COc1cc(S(=O)(=O)N2CCN(Cc3ccc4c(c3)OCO4)CC2)c(C)cc1C | – | – | – | – | – | ?
CC1(C)CC(=O)C=C(Nc2ccc(F)cc2)C1 | – | – | – | – | – | –
COc1ccccc1C(=O)OCc1cc(=O)n2nc(C3CCCCC3)sc2n1 | – | – | · | · | – | –
Cc1ccc(Nc2nc(N/N=C\c3ccc4c(c3)OCO4)nc(N3CCOCC3)n2)cc1 | – | ? | – | – | · | 4.5µM
Nc1cc(N)cc(N)c1 | · | · | · | · | – | ·
Cc1cc(=O)oc2cc(OCC(=O)Nc3ccc(N4CCC(C)CC4)cc3)ccc12 | – | – | – | – | – | –
CCC(=O)N1CCc2cc(CNS(=O)(=O)c3ccc(Cl)s3)ccc21 | – | – | · | · | – | –
CNC(=O)c1cc(Oc2ccc(NC(=O)Nc3ccc(Cl)c(C(F)(F)F)c3)cc2)ccn1 | – | – | -58 | – | – | ?
COc1ccc(NC(=O)c2oc3ccccc3c2NC(=O)COc2ccccc2OC)c(OC)c1 | 58.3 | – | – | – | – | –
Cc1ccccc1NC(=O)c1c([N+](=O)[O-])c(C(C)(C)C)nn1C | – | – | – | – | – | ?
Cn1c(C(=O)NCC2CCCO2)cc2c(=O)n(C)c3ccccc3c21 (stereo not drawn) | – | – | – | – | – | –
CCCCC[C@@H](C)N1C[C@H](COCc2ccccc2)Oc2cc(N3CC[C@H](N(C)C)C3)ccc2S1(=O)=O | – | ? | – | – | – | ?
O=C(CCN1C(=O)COc2ccccc21)NCCN1CCOCC1 | – | – | – | – | – | –
Cc1cccc(C)c1NC(=S)Nc1ccccc1C(=O)NCc1ccco1 | – | – | – | – | 25.1µM | –
COc1cccc(C(c2ccccc2)N2C3CCC2CN(S(=O)(=O)c2ccc(F)cc2)CC3)c1 (stereo not drawn) | – | – | ? | – | – | 3.5µM
CS(=O)(=O)N(CC(=O)N/N=C/c1cccc2c1OCCO2)c1ccccc1Br | – | – | – | – | ? | –
O=C(CN1CCC(n2nnc3cc(F)ccc32)CC1)NC1CC1 | – | – | -56.7 | – | – | –
CC(=O)NC1CC2CCC(C1)N2Cc1ccc(C)cc1 (stereo not drawn) | – | – | – | – | – | –
O=C(CSCc1ccccc1Cl)Nc1ccc2c(c1)OCCO2 | – | – | – | – | – | –
CCc1nc2ccc(C(=O)NCCC(C)C)cn2c1N(CC)CCOC | – | – | – | – | – | –
CCn1ccnc1CN(C)Cc1cn[nH]c1-c1ccc(OC)c(F)c1 | – | – | – | – | · | 10µM
COC(=O)c1c(NC(=O)CCCOc2cccc(C)c2)sc2c1C(C(=O)OC)CC2 (stereo not drawn) | – | – | · | · | – | ?

Assay outcomes deposited in PubChem BioAssay by National Center for Advancing Translational Sciences (NCATS).
